# Assay results: PubChem BioAssay
# A number with no mark means an inactive call. No rule for the calls is given here.
# Molecular target: L-lactate dehydrogenase (Plasmodium falciparum (isolate CDC / Honduras)) (UniProt Q27743)
# Assay: PfLDH activity inhibition – cell lysate, 3D7 strain, counter-screen for P. falciparum growth inhibition project (AID 2304);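 also: 0% = vehicle and 100% = reference inhibitor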
# Details: P. falciparum 3D7 crude extract, LDH APAD/NBT absorbance; at 2 µM; stronger effect = higher value
# Chain of L-lactate dehydrogenase (Plasmodium falciparum (isolate CDC / Honduras)) (Q27743 whole entry, looked up): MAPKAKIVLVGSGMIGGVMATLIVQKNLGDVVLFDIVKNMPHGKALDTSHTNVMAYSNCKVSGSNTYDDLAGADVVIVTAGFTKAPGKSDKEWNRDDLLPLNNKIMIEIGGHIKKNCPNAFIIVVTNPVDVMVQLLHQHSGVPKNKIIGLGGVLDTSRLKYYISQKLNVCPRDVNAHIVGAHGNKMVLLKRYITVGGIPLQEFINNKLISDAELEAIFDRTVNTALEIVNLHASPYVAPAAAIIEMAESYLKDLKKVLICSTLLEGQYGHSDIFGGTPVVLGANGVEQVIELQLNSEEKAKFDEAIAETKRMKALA
row,SMILES,inhibition
1,c1cncc(Oc2ccc(Nc3ccnc4cc(-c5cccc(CN6CCCCC6)c5)ccc34)cc2)c1,4%
2,CCCC(C)NC[C@@H](O)[C@H](Cc1ccccc1)NC(=O)c1cc(C2CCCC2)cc(N2CCCCS2(=O)=O)c1 (stereo not given in full),3%
3,O=C(Nc1ccc(Cl)cc1)Nc1cccc(-c2ccc(-c3nc4ccccc4[nH]3)cc2)c1,-3%
4,CC(=O)c1ccc(NC(=O)Nc2ccc(N(C)c3ccnc(NC4CC4)n3)cc2)cc1,1%
5,CCOc1c(N2CCN(CCCCNC(=O)c3ccc(NC(=O)c4ccc(Cl)cc4)cc3)CC2)ccc2ccccc12,0%
6,CCCCc1cc(NCc2ccncc2)nc(Nc2ccc(C)cc2)n1,-4%
7,Cc1ccc(F)c(C(=O)Nc2cccc(-c3nn4ccccc4c3-c3ccnc(Nc4cccc(F)c4)n3)c2)c1F,6%
8,O=C(CSc1ccccn1)Nc1c(F)cccc1F,1%
9,Cc1cccc2[nH]c(-c3ccc(-c4ccc(NC(=O)Nc5ccc(Cl)c(Cl)c5)cc4)s3)nc12,0%
10,O=c1ccc2ncc(Cl)c3c2n1CC3CN1CCC(NCc2cc3c(cn2)OCCO3)CC1 (stereo not given),-2%
11,Cc1cc(-c2nc3cncc(-c4cccc(CN5CCCC5Cc5cccnc5)c4)c3n2C)nn1C (stereo not given),-1%
12,C=C[C@]1(C)C[C@@H](OC(=O)NC(=O)C2CCN(C(=O)CSc3ccccc3)CC2)[C@]2(C)[C@H](C)CC[C@]3(CCC(=O)[C@H]32)[C@@H](C)[C@@H]1O,1%
13,COc1ccc2c(c1)[nH]c1c(/C=C/c3ccc([N+](=O)[O-])cc3)nccc12,3%
14,CN1CCN(CCCN(Cc2cccc(-c3ccc(CNCc4ccc5c(c4)OCO5)cc3)c2)C(=O)CCC2CCCC2)CC1,-6%
15,Cc1cc(N[C@@H](Cc2ccccc2)C(=O)NCc2cccc(F)c2)nc(NCCc2cccnc2)n1,-2%
16,O=S(=O)(c1cc(Cl)c(Cl)cc1Cl)N1CCCCC(c2ccc(C(F)(F)F)cc2)=N1,-1%
17,COc1ccc(CCn2c(=N)c(C(=O)NCc3ccc(C)cc3)cc3c(=O)n4ccccc4nc32)cc1,-3%
18,FC(F)(F)c1cccnc1N1CCC(Nc2nc3ccc(Cl)cc3[nH]2)CC1,-2%
19,CCOc1cccc2nc(NCCCNCc3ccc(Cl)c(Cl)c3)cc(NCCCNCc3ccc(Cl)c(Cl)c3)c12,-5%
20,O=[N+]([O-])c1ccc2ncnc(Nc3ccc(F)c(Cl)c3)c2c1,0%

row,SMILES,inhibition
1,O=C(NCc1ccc(F)cc1)Nc1ccc(-c2cccc(-c3nc4ccc(F)cc4[nH]3)c2)cc1,-1%
2,Clc1ccc(-c2ccc(C=NNc3nc(Nc4ccccc4)nc(Nc4ccccc4)n3)o2)cc1Cl,-1%
3,COc1ccc(Nc2c3ccc(Cl)cc3nc3ccc(OC)cc23)cc1,3%
4,CCC(C)NC(=O)CN1CN(c2ccccc2)C2(CCN(C(=O)c3ccc(C(C)(C)C)cc3)CC2)C1=O (stereo not given),-4%
5,COc1ccc(C2CCN(CCCCNC(=O)c3ccc(NC(=O)c4ccc(Cl)cc4)cc3)CC2)c(C)c1,2%
6,O=C(NCCc1ccccc1)c1cc(-c2cccnc2)cnc1NCC1CC1,6%
7,Cc1nccc2c(NC(=O)N[C@@H]3CCN(c4ncc(C(F)(F)F)cc4Br)C3)cccc12,-4%
8,Nc1cccc(CNCc2cccc(-c3cccc(-c4nc5ccc(C(F)(F)F)cc5[nH]4)c3)c2)c1,1%
9,CC1CN=C(c2cccc(NC(=O)Nc3cccc(C4=NCC(C)N4)c3)c2)N1 (stereo not given),-3%
10,COc1ccc(-c2ccc(CN(C)C3CCC(NC(=O)c4cc5ccccc5[nH]4)CC3)cc2)cn1 (stereo not given),-1%
11,N#Cc1ccc(-c2ccc(C(=O)NC3CCN(CCN4CCC(c5cn(CCO)c6ccccc56)CC4)CC3)cc2)cc1,-2%
12,COc1ccc(S(=O)(=O)Nc2cc(C)cc(Br)c2OC)cc1N1CCN(C(=O)C(Cl)(Cl)Cl)CC1,0%
13,CC(C)CNCc1ccc(-c2ccccc2CN(C(=O)NCCc2ccccc2)C2CCN(Cc3ccccc3)CC2)cc1,2%
14,c1ccn2c(Sc3ncnc4sccc34)ncc2c1,2%
15,CC(Oc1ccc(NC(=O)c2cccs2)cc1)C(=O)c1ccc(Cl)cc1 (stereo not given),1%
16,Cc1cc(NCCC(=O)Nc2ccccc2)nc(NCCc2ccccc2)n1,-3%
17,COc1ccc2nccc(N3CCN(CCNCc4ccc5c(n4)NC(=O)CO5)CC3)c2n1,1%
18,CN(C)C(=O)c1cc(CNCc2ccccc2)ccc1-c1cccc(CNCc2ccc(-c3ccccc3)cc2)c1,-3%
19,COC(=O)c1cccc(CNCc2cccc(-c3cccc(-c4nc5ccc(C(F)(F)F)cc5[nH]4)c3)c2)c1,6%
20,CC[C@H](C)CNC(=O)c1cncc(-c2ccc(CNCCCc3ccccc3)cc2)c1,-2%
